DAX1 inh-1: DAX1 (NR0B1) inhibition, primary screen; 1.1% of 370,000 active; AID 652010; HEK293T StAR-luciferase reporter, SF-1/DAX-1 repression relief; inhibition, % at 6.8 µM;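 active = inhibition above the mean over all tested compounds plus 3 SD, cut at about 3.6% in these data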;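 note: higher inhibition means more luminescence from relief of DAX-1 repression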
hcDAF12 agonist: activates DAF-12 receptor from parasite H. contortus; HEK293 hcDAF-12 lit1-tk-luc reporter, luminescence; 0% DMSO, 100% Δ7-dafachronic acid; activation, % at 6.8 µM; 1.4% of 370,000 active; AID 652067;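 active = activation above the mean of all tested compounds plus 3 SD, cut at about 5.5% in these data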
hgDAF12 agonist: agonists of H. glycines DAF-12 nuclear receptor; HEK293 GAL4-hgDAF12 UAS-luciferase reporter, agonist luminescence; normalized to butyrate control; activation, % at 6.8 µM; 1.8% of 370,000 active; AID 687014;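 active = activation above a cutoff set at the mean of all screened compounds plus 3 SD, cut at about 10% in these data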
AHR activator: human AHR activation; AHR-responsive luciferase reporter cells, luminescence; activation, % at 5 µM; 2.5% of 320,000 active; in the data active = activation above about 47%
Target sequence (P35869 whole entry, looked up): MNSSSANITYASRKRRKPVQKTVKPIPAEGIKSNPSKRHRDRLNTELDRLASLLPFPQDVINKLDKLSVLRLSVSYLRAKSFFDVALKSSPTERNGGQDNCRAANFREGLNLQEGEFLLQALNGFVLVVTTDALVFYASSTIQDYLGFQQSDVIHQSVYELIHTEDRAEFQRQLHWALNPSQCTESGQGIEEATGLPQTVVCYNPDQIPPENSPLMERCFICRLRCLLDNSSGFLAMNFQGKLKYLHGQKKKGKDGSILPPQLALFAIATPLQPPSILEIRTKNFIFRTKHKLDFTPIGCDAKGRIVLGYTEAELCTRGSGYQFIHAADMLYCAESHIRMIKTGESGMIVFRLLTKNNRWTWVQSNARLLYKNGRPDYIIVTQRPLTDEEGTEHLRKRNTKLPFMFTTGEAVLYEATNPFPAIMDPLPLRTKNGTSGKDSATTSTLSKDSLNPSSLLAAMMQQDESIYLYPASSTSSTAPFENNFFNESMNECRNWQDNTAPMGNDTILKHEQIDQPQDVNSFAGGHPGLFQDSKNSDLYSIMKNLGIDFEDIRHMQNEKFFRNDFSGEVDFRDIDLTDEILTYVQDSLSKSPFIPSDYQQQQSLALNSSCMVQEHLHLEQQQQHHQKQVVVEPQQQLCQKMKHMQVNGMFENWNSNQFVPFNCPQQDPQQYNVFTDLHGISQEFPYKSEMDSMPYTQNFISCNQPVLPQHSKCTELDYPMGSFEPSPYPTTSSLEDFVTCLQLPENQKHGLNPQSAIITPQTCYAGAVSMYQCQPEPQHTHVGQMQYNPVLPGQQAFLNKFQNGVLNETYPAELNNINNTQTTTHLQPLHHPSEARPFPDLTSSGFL
ssDAF12 agonist: activators of S. stercoralis DAF-12 nuclear receptor; HEK293 ssDAF-12/GRIP1 lit1-tk-luc reporter, luminescence; % of 3 µM dafachronic acid response; activation, % at 6.8 µM; 1% of 370,000 active;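 active = activation above the mean over all tested compounds plus 3 SD, cut at about 0.9% in these data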
DAX1 inh-2: NR0B1 (DAX1) inhibition | HEK293 Gal4-DAX1 luciferase reporter, luminescence | inhibition, % at 6.75 µM | 0.99% of 340,000 active;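 active = inhibition above the mean over all tested compounds plus 3 SD, cut at about 4.2% in these data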;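 note: inhibition shows as a rise in luminescence from relieved DAX1 repression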
AHR act cf: confirmation of human aryl hydrocarbon receptor activators. human cells, AHR-responsive luciferase reporter, luminescence. 87% of 2,300 active. activation, % at 9 µM. shares compounds with AHR activator. AID 2845; in the data active = activation above about 49%;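 note: HepG2 hepatoma cells carrying a DRE-driven firefly luciferase reporter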
PXR act counter: activates human PXR in AHR activator counter-screen | 88% of 2,300 active | shares compounds with AHR activator | cell-based PXR reporter, luciferase luminescence | activation, % at 11.6 µM; in the data active = activation above about 11%;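 note: human hepatoma DPX-2 cells expressing full-length human PXR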
DAX1 inh confirm: confirmation of human DAX1 (NR0B1) inhibitors. shares compounds with DAX1 inh-1. HEK293T StAR-promoter luciferase reporter, SF-1/DAX-1 repression. inhibition, % at 6.8 µM. 87% of 2,400 active. AID 652134;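 active = inhibition above the average of every tested compound plus 3 SD, cut at about 3.8% in these data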;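 note: active compounds raise luminescence by relieving repression of the StAR reporter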
SF1 mutant ctr: counter-screen for DAX1 inhibitors: nonselective inhibitors with SF-1 AF2 mutant; shares compounds with DAX1 inh-1; HEK293 StAR-luciferase, luminescence; inhibition, % at 6.8 µM; 78% of 2,400 active; AID 652136;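 active = inhibition above the mean of all tested compounds plus 3 SD, cut at about 3% in these data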
LXRb hcDAF ctr: counter-screen for hcDAF-12 agonists: agonists of human LXR-beta; shares compounds with hcDAF12 agonist; HEK293 Gal4-LXR tk-luc reporter, luminescence, 24 h; normalized: DMSO 0%, positive control 100%; activation, % at 6.8 µM; 3,400 tested, under 10 active; AID 743027;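 active = mean percent activation of the reporter above a cutoff set as the average over tested compounds plus their standard deviation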
hcDAF12 ag: hcDAF-12 agonism, confirmation assay. shares compounds with hcDAF12 agonist. HEK293 hcDAF-12 lit1-tk-luc reporter, luminescence; % of Δ7-dafachronic acid response. activation, % at 6.8 µM. 61% of 3,400 active. AID 743032;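 active = mean activation across triplicate tests above the threshold derived from the earlier primary screen, cut at about 5.5% in these data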
Hits are given with their value; – = inactive; · = no result given. Hits are enriched below; roughly 5.7% of the tested compounds scored in any of these assays.

SMILES | DAX1 inh-1 | hcDAF12 agonist | hgDAF12 agonist | AHR activator | ssDAF12 agonist | DAX1 inh-2 | AHR act cf | PXR act counter | LXRb hcDAF ctr | hcDAF12 ag | others
Cc1cc(C)n2nc(-c3ccc(Br)cc3)cc2n1 | – | 14 | 11 | 134 | 1.5 | 4.7 | 96 | 30 | – | 11
CCOC(=O)CC1C(=O)NCCN1C(=O)c1ccc(Cl)cc1 (stereo not drawn) | – | – | – | – | – | – | · | · | · | ·
C/C(=N/NC(=O)c1nnn(-c2nonc2N)c1COc1ccccc1)c1ccccc1 | – | – | – | – | – | – | · | · | · | ·
Cc1cc(C)n2nc(-c3ccc(Cl)cc3)cc2n1 | – | 13 | 11 | 98 | 1.9 | – | 120 | 27 | – | 12
Clc1ccccc1-c1nc(-c2cccnc2)no1 | – | 8.1 | – | 105 | 1.3 | – | 123 | 14 | – | 8.1
O=C(/C=C/c1ccco1)Nc1ccc(-c2nc3ccccc3[nH]2)cc1 | – | – | – | – | – | – | · | · | · | ·
C#CCn1c2ccccc2c2nc3ccccc3nc21 | – | 7.1 | – | 88 | – | – | 191 | 49 | – | –
Nc1cccc(-c2nc3ccccc3s2)c1 | – | 12 | 13 | 116 | 1.4 | – | 96 | – | – | 6.4
CNC(=S)N/N=C1\C(=O)c2cccc3cccc1c23 | – | 11 | – | 90 | – | – | 114 | 39 | – | 9.7
COc1ccc(C(=O)N(C)C(C)c2nccs2)cc1OC1CCN(C(C)=O)CC1 (stereo not drawn) | – | – | – | · | – | – | · | · | · | ·
COc1ccc(/C=N/NC(=O)C[n+]2ccccc2)c(OC)c1OC | – | – | – | – | – | – | · | · | · | ·
O=C(O)c1ccc(C(=O)c2cc([N+](=O)[O-])cc([N+](=O)[O-])c2)cc1 | – | – | – | · | – | – | · | · | · | ·
CCN(CC)C(=S)Nc1cc(C(=O)OC)ccc1C(=O)OC | – | – | – | – | – | – | · | · | · | ·
CSCCC(NC(=O)c1ccco1)C(=O)Nc1ccc(C)c(S(=O)(=O)N2CCOCC2)c1 (stereo not drawn) | – | – | – | – | – | – | · | · | · | ·
CCOc1ncccc1C(=O)OCC(=O)c1cc(OC)c(OC)c(OC)c1 | – | – | – | – | – | – | · | · | · | ·
COc1ccccc1Nc1nc(NCc2ccco2)nc(N)c1[N+](=O)[O-] | – | – | – | – | – | · | · | · | · | ·
Cc1ccc(OCC(=O)NCc2n[nH]c(=O)c3ccccc23)cc1 | – | – | – | – | – | – | · | · | · | ·
CCN1CCN(C(=O)NS(=O)(=O)c2ccc(C)cc2)CC1 | – | – | – | · | – | – | · | · | · | ·
O=C(c1ccco1)c1coc2c1cc(O)c1ccccc12 | – | 7.9 | – | 89 | 1.0 | – | 120 | 18 | – | 6.1
Cc1cccc(-c2cccc3c4c([nH]c23)[C@@H]2C[C@H](N(C)C(=O)Nc3ccccc3)[C@H]([C@H](C)O)CN2CC4)c1 | – | – | – | · | – | · | · | · | · | ·
Cc1c(C(=O)Nc2nccs2)oc2ccc(Br)cc12 | 4.1 | 9.2 | – | 86 | 2.3 | – | 132 | 22 | – | 13
Cc1ccc(C(C(=O)Nc2ccc3c(c2)OCO3)N(C)C(=O)/C=C\c2ccc3c(c2)OCO3)cc1 (stereo not drawn) | – | – | – | – | – | – | · | · | · | ·
O=C(NC(=S)Nc1ccc(Br)cn1)c1cccs1 | – | 13 | 14 | 84 | 2.0 | 6.1 | 116 | 16 | – | 12
O=C(c1ccc(-c2nc3ccccc3s2)o1)N1CCN(c2ccccc2O)CC1 | – | 6.8 | – | 89 | – | – | 85 | 37 | – | –
Cc1cc(NCc2ccccn2)n2nc(C)c(-c3ccccc3)c2n1 | – | – | – | – | – | – | · | · | · | ·
SMILES | DAX1 inh-1 | hcDAF12 agonist | hgDAF12 agonist | AHR activator | ssDAF12 agonist | DAX1 inh-2 | AHR act cf | PXR act counter | LXRb hcDAF ctr | hcDAF12 ag | others
c1csc(-c2noc(CN3CCc4sccc4C3)n2)c1 | – | – | – | – | – | – | · | · | · | ·
O=C(/C(=C(\[O-])c1ccccc1)[n+]1ccc2ccccc2c1)c1ccc(Cl)cc1 | – | 9.8 | – | 103 | – | – | 92 | 54 | – | –
O=C(Nc1ccccn1)c1ccc2ccccc2c1O | – | 8.4 | – | 151 | 1.5 | – | 152 | 16 | – | 8.7
CCCSc1cc(N2CCOCC2)nc(-c2ccccc2Cl)n1 | – | – | – | – | – | – | · | · | · | ·
NC(=O)c1c(NC(=O)c2cc3ccccc3o2)sc2c1CCC2 | 4.8 | 9.9 | 13 | 86 | 1.9 | – | 48 | – | – | 15 | DAX1 inh confirm=14;SF1 mutant ctr=7.6
O=C(NCCc1ccc(O)cc1)c1[nH]c(C(F)(F)F)nc1-c1ccccc1 | – | – | – | · | – | · | · | · | · | ·
Cc1csc2ncc(C(=O)Nc3ccon3)c(=O)n12 | – | 9.5 | – | 120 | – | – | 115 | 12 | – | –
Cc1c(C(=O)/C=C/c2cccs2)oc2ccc(F)cc12 | – | 8.3 | 12 | 81 | – | – | 103 | 76 | – | 14
CCCCSc1nnc(CSc2nc3nc(C)cc(C)n3n2)o1 | – | – | – | – | – | – | · | · | · | ·
Cc1ccc2cc(CCNC(=O)c3cccc([N+](=O)[O-])c3)c(=O)[nH]c2c1 | – | – | – | – | – | – | · | · | · | ·
Cn1cc(/C=N\NC(=O)c2cccs2)c2ccccc21 | – | 6.8 | 13 | 149 | – | 6.1 | 110 | 21 | – | –
Cc1[nH]n(C(N)=S)c(=O)c1N=Nc1ccc(Br)cc1 | – | 7.3 | – | 108 | – | – | 135 | 40 | – | 14
Cc1ccc(C2Nc3ccccc3-c3nc4ccccc4n32)o1 (stereo not drawn) | – | 6.7 | 12 | 116 | – | – | 74 | 53 | – | –
Clc1ccccc1-c1nc(-c2ccc(Br)o2)no1 | – | 15 | 22 | 100 | 3.5 | 5.6 | 108 | 43 | – | 18
COc1ccc(-c2nc3ccccc3s2)cc1O | – | 12 | – | 82 | – | – | 76 | 11 | – | 13
O=C(CCn1cccc1)NCc1ccc2c(c1)OCO2 | – | – | – | – | – | – | · | · | · | ·
Cc1nc2cc(-c3ccc(Cl)cc3)nn2c(NCCN(C)C)c1C | – | 13 | – | 114 | 1.5 | – | 102 | 15 | – | 7.5
COc1cc2c(cc1NC(=O)Nc1ccc(C)cc1)oc1ccccc12 | – | 8.5 | – | 87 | – | – | 98 | · | – | –

Source: PubChem
